From PubChem BioAssay (NCI)
About 83,000 compounds went through this panel and 20% of them were active in at least one assay; those are over-represented in the sample as a whole.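 Cells were grown in 96-well plates and exposed to the test compound at a single concentration for 48 hours; results are reported as percent growth, with values below 10 considered active.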 A number with no mark means an inactive call. Activity calls are given as the source filed them.

Experiments:
Assay in all cases: NCI-60 one-dose screen, 48 h (100 = growth as untreated, 0 = no growth, -100 = all killed)
Details in all cases: 10 µM unless noted
HCT-15 colon = tested on: HCT-15 colon
HT29 colon = tested on: HT29 colon
SNB-75 CNS = tested on: SNB-75 CNS
SNB-19 CNS = tested on: SNB-19 CNS
U251 CNS = tested on: U251 CNS
PC-3 prostate = tested on: PC-3 prostate
SK-MEL-5 melanoma = tested on: SK-MEL-5 melanoma
LOX IMVI melanoma = tested on: LOX IMVI melanoma
SK-MEL-28 melanoma = tested on: SK-MEL-28 melanoma
UACC-62 melanoma = tested on: UACC-62 melanoma

Row | SMILES | growth (HCT-15 colon) | growth (HT29 colon) | growth (SNB-75 CNS) | growth (SNB-19 CNS) | growth (U251 CNS) | growth (PC-3 prostate) | growth (SK-MEL-5 melanoma) | growth (LOX IMVI melanoma) | growth (SK-MEL-28 melanoma) | growth (UACC-62 melanoma)
1 | COc1ccc2c(c1)c(-c1nc(-c3cn(C)c4ncccc34)cs1)cn2CCN1CCOCC1 | 20.9% | 25.9% | 63.3% | 33.1% | 28.2% | 17.6% | 30.7% | 32.5% | 56.1% | –
2 | CC(=O)c1ccc(C(=O)NCC2CCC3(CC2)OOC2(CCCCC2)OO3)cc1 | 82.5% | 83.4% | 99.8% | 96.9% | 64.4% | 71% | – | 35.3% | 95.5% | 80.9%
3 | CC(C)=CC1C(C(=O)OCc2cccc(Oc3ccccc3)c2)C1(C)C (stereo not drawn) | 98.9% | 86.5% | 115% | 98.4% | 98.6% | 92.8% | – | 93.4% | 119% | 78.4%
4 | O=C(CC1(O)C(=O)Nc2ccccc21)c1ccc(C(=O)NCC2CCC3(CC2)OOC2(CCCCC2)OO3)cc1 (stereo not drawn) | 79.9% | 82.1% | 82.1% | 86.4% | 63.6% | 50.8% | – | 57.3% | 86.4% | 63.4%
5 | COc1ccc(O)c(CNC(=O)CN2CCCC2=O)c1 | 103% | 104% | 81.3% | 103% | – | 92.1% | 107% | 99.4% | 99.4% | 96.6%
6 | CC[C@H](C)[C@H](NC(=O)C12CC(NC(C)=O)(C1)C2)C(=O)N(C)[C@H](C[C@@H](OC(C)=O)c1nc(C(=O)N[C@@H](Cc2ccccc2)C[C@H](C)C(=O)OC)cs1)C(C)C | 29.3% | 5.65% (active) | 44.8% | 50.9% | 11.6% | 15.4% | -6.58% (active) | – | 61% | –
7 | Fc1ccc2c(c1)c(-c1nc(-c3c[nH]c4ncccc34)cs1)cn2CCN1CCOCC1 | 27.2% | 47.7% | 32.9% | 63.7% | 51.7% | 23.3% | 32.2% | 56.7% | 75.8% | –
8 | O=C(CC1(O)C(=O)N(Cc2ccccc2)c2ccc(F)cc21)c1ccc(C(=O)NCC2CCC3(CC2)OOC2(CCCCC2)OO3)cc1 (stereo not drawn) | -14.3% (active) | -70.2% (active) | -62.1% (active) | 16.8% | -80.1% (active) | -58.8% (active) | – | -84.5% (active) | 51.5% | -12.5% (active)
9 | O=C(CC1(O)C(=O)Nc2ccc(Br)cc21)c1ccc(C(=O)NCC2CCC3(CC2)OOC2(CCCCC2)OO3)cc1 (stereo not drawn) | 54.2% | 47.2% | 64.6% | 61.4% | 11.8% | 38.9% | – | 32.6% | 73.3% | 54.6%
10 | CC[C@H](C)[C@@H]1OC(=O)C(C)(C)[C@H](O)[C@H](Cc2ccccc2)OC(=O)[C@H](C(C)C)OC(=O)[C@@H](NC(=O)c2cccc(NC=O)c2O)[C@@H](C)OC1=O | 36.2% | 48.4% | 63.9% | 49.5% | 41.2% | 43.9% | – | 38.1% | – | –
11 | O=C(CC1(O)C(=O)N(Cc2ccccc2)c2ccc(Cl)cc21)c1ccc(C(=O)NCC2CCC3(CC2)OOC2(CCCCC2)OO3)cc1 (stereo not drawn) | -14.1% (active) | -69.7% (active) | -61.7% (active) | 30.9% | -81.8% (active) | -54.3% (active) | – | -78.5% (active) | 58.5% | 53%
12 | COc1ccc2c(c1)c(-c1nc(-c3c[nH]c4ncccc34)cs1)cn2CCCCN1CCCCC1 | -76.7% (active) | -72.4% (active) | -75.4% (active) | -71.1% (active) | -75.3% (active) | -79% (active) | -81.3% (active) | -83.1% (active) | -85.1% (active) | –
13 | N#CC1C(C#N)C2CCC1C1C2N1c1ccccc1 (stereo not drawn) | 97.9% | 114% | 87.1% | 104% | 111% | – | 104% | 103% | 106% | 105%
14 | c1ccc(COc2ccc3[nH]cc(CCN(Cc4ccccc4)Cc4ccccc4)c3c2)cc1 | 47.2% | 83.5% | 89.2% | 104% | 81.6% | 57.7% | 88.3% | 81.8% | 104% | –
15 | COc1cc2c(cc1OCCCCCn1c(-c3ccco3)nc3ccccc31)N=C[C@@H]1CCCN1C2=O | 7.84% (active) | 1.38% (active) | -64.2% (active) | 23.3% | – | 17.5% | -17% (active) | -31.6% (active) | -58.6% (active) | -86.9% (active)
16 | Cc1cc(NC(=O)NCc2ccc(N3C(N)=NC(N)=NC3(C)C)cc2)ccc1S(=O)(=O)F | 62.2% | 11.3% | 56% | 34.3% | 32.7% | – | 21% | 16.7% | 57.4% | 11.6%
17 | COc1cc(/C=C\c2cc(OC)c(OC)c(OC)c2)cc(N/C=C\C(=O)c2cc(OC)c(OC)c(OC)c2)c1OC | 19.6% | 3.93% (active) | -6.67% (active) | 43.4% | – | 21.1% | 5.18% (active) | 28.6% | – | 16.8%
18 | Nc1ccc(OCCNS(=O)(=O)c2cccc(S(=O)(=O)F)c2)c(Cl)c1 | 93.4% | 106% | 50.5% | 96.6% | – | 97.6% | 97.1% | 94.2% | 88.8% | 93.2%
19 | O=C1C=C(N2C3C4CCC(C4)C32)C(=O)C=C1c1ccccc1 (stereo not drawn) | 82.7% | 108% | 65.4% | 91.4% | – | 81.7% | 95.9% | 89.9% | 91.7% | 80.6%
20 | COc1ccc2c(c1)c(-c1nc(-c3cn(C)c4ncccc34)cs1)cn2CCCCN1CCCCC1 | -80.9% (active) | -72.6% (active) | 63.9% | -1.68% (active) | -85.6% (active) | -66.3% (active) | -80.4% (active) | -78% (active) | -69% (active) | –
21 | CNC(=O)Oc1ccc(N(C)C)cc1C(C)C | 102% | 98.2% | 66.5% | 101% | 101% | – | 99.4% | 105% | 101% | 102%
22 | Cc1c2cc(Cl)c3ccccc3c2c[n+]2ccccc12 | 103% | 88.9% | -15.7% (active) | -26.3% (active) | 0.443% (active) | – | -43.5% (active) | 84.6% | -27.2% (active) | 29.1%
23 | CC[C@H](C)[C@H](NC(=O)[C@H]1CCCCN1C)C(=O)N(C)[C@H](C[C@@H](OC(C)=O)c1cccc(C(=O)N[C@@H](Cc2ccccc2)C[C@H](C)C(=O)O)n1)C(C)C | 9.38% (active) | -13.2% (active) | 8.07% (active) | 26.9% | – | 25.4% | -24.5% (active) | 15.3% | 69.3% | 40.4%
24 | CC(C)(C)C(=O)OCOP(=O)(OCOC(=O)C(C)(C)C)C1CCCN(O)C1=O (stereo not drawn) | 7.4% (active) | 2.01% (active) | 47.6% | 2.57% (active) | – | 24.2% | -13.5% (active) | 17.6% | -23.8% (active) | –
25 | O=C(NCCN1CC1)C(=O)NCCN1CC1 | 95.2% | 68.9% | 76% | 101% | – | 93.2% | 94.6% | 80.2% | 102% | 91.7%
26 | CCOC(=O)CCN(C)C1=Nc2ccc(Cl)cc2C(c2ccccc2)=[N+]([O-])C1 | 105% | 82% | 99.5% | 99.3% | – | 91% | 100% | 99.8% | 121% | 93.4%
27 | Cc1cc(N(CCCl)CCCl)ccc1C=Nc1ccc(-c2csc(Cc3ccccc3)n2)cc1 | 76.1% | 88.3% | 50.3% | 81.1% | – | 53% | 84.1% | 63.2% | 90.5% | 48.6%
